The whole screen tested about 52,000 compounds, of which about 4,300 (8.3%) were called active. The full list was thinned out, with actives kept by preference. Values without a mark were called inactive. Cut-off read from the data, not from the text of the source: active = survival mostly below about 52% (no sharp cut-off); inactive = mostly above about 56%.
These molecules were tested on DeltatarO mutant (assay: growth inhibition of S. aureus wild type versus tarO mutant, primary screen, teichoic acid synthesis inhibitors, RN4220, OD600 (AID 463173)). Details: OD600, 18 h, hits give low values, screened at 18.75 µg/mL (by protocol).
`O=C(Nc1ccccc1F)C(Cc1ccccc1)n1cccc1` (stereo not given) was tested, and the survival was 77%.
`COc1ccc(CNC(=O)CSCc2cnn(-c3ccccc3)c2-n2cccc2)cc1OC` was tested, and the survival was 106%.
Work on `CCOc1ccc(CCNC(=O)CCN2N=C(c3ccc(OC)cc3)CCC2=O)cc1OCC` yielded a survival of 81%.
For `Cc1ccc2nc(-c3ccc(Cl)c(NC(=O)COc4ccc(C(C)C)cc4)c3)oc2c1`, the survival was 42% (active).
`Cc1cccc(OCC(=O)Nc2nonc2-c2ccc(Br)cc2)c1C` showed a survival of 68%.
For `Cc1cc(C)c(CSc2nnc(C)n3c2cc2occc23)c(C)c1`, the survival was 40% (active).
Molecule `CC(C)(C)C1CCc2c(sc(NC(=O)c3ccccc3F)c2C(=O)NCc2ccco2)C1` (stereo not given) has a survival of 61%.
`COC(=O)c1c(NC(=O)COc2ccc(Cl)cc2)sc(C)c1C` showed a survival of 67%.
Molecule `Cc1ccc(-c2cc(C(=O)Oc3ccc(C#N)cc3)no2)cc1` has a survival of 97%.
Molecule `COc1ccccc1NC(=O)c1ccc2[nH]c(C)cc(=O)c2c1` has a survival of 77%.
Work on `CCc1ccc(NC(=O)N(Cc2c[nH]c3ccccc23)C2CCCCCC2)cc1` yielded a survival of 102%.
For `COc1ccc(OC)c(NC(=O)CSc2cn(CC(=O)N3CCCCCC3)c3ccccc23)c1`, the survival was 85%.
Work on `Cc1ccc(NC(=O)c2ccco2)cc1NC(=O)CSc1ncnc2sc3c(c12)CCC3` yielded a survival of 54%.
For `COc1ccccc1NC(=O)CSc1oc(-c2ccc(F)cc2)nc1S(=O)(=O)c1ccc(Br)cc1`, the survival was 49% (active).
In the case of `Cc1cccc(CSc2nc3cc(C(=O)NC4CCCC4)ccc3c(=O)n2Cc2ccccc2)c1`, the survival is reported as 69%.
For `CCc1ccc(NC(=O)Cn2ccn(-c3cccc(Cl)c3)c(=O)c2=O)cc1`, the survival was 61%.
With `Cc1cc(NC(=O)c2ccc(Br)o2)cc(-c2nc3ccccc3o2)c1O` the survival was 98%.
Work on `Cc1ccc2[nH]c(CSc3nnc(NC(=O)COc4ccccc4)s3)cc(=O)c2c1` yielded a survival of 82%.
`COc1ccc(-c2nn3c(-c4ccc(OC)cc4)nnc3c3ccccc23)cc1` gave a survival of 102%.
For `CCOC(=O)C(Cc1ccccc1)NC(=O)Cn1nnc(-c2ccc(C)cc2)n1` (stereo not given), the survival was 59%.
`Cc1ccc(CSc2nc3cc(C(=O)NC4CCCC4)ccc3c(=O)n2Cc2ccccc2)cc1` gave a survival of 57%.
Work on `CCN(C(=O)CSc1ncc(S(=O)(=O)c2ccc(C)c(Cl)c2)c(=O)[nH]1)c1cccc(C)c1` yielded a survival of 99%.
With `CCOc1ccccc1N1CC(c2nc3ccccc3n2CCCOc2ccccc2)CC1=O` (stereo not given) the survival was 68%.
`C=CCc1cccc2cc(C(=O)NCCc3c(C)[nH]c4c(C)cccc34)c(=O)oc12` was tested, and the survival was 48%.
`COc1cc(CN(C(=O)COc2ccc(F)cc2)c2ccccn2)cc(OC)c1OC` showed a survival of 81%.
For `CCN(Cc1ccccc1)C(=O)c1cc2ccc3cccnc3c2[nH]1`, the survival was 49%.
`Cc1cc(Nc2ccc(C)c(C)c2)n2cnnc2n1` was tested, and the survival was 94%.
Molecule `CCC1CCc2c(sc(NC(=O)C3c4ccccc4Oc4ccccc43)c2C(=O)OC)C1` (stereo not given) has a survival of 72%.
`COc1ccc2c(Sc3ccccc3)c(C(=O)NCc3cc(Br)ccc3OC)[nH]c2c1` was tested, and the survival was 95%.
In the case of `CCOC(=O)c1cc2c(=O)n3ccccc3nc2n(Cc2ccco2)c1=NC(=O)c1cccc(F)c1`, the survival is reported as 17% (active).
`O=C1C2C3C=CC(C3)C2C(=O)N1c1ccc(-c2nc3ccccc3o2)cc1` (stereo not given) showed a survival of 89%.
In the case of `C=CCn1c(C#N)c(N)sc1=N`, the survival is reported as 96%.
`Cc1ccc(-n2ncc(C(=O)NCc3ccco3)c2C2CCN(C(=O)OC(C)(C)C)CC2)c(C)c1` was tested, and the survival was 25% (active).
`Cc1cc(Cl)ccc1NC(=O)CCn1nc(C)c2c(C)n(-c3ccccc3)nc2c1=O` showed a survival of 72%.
In the case of `Cc1nc(C)c(C(=O)N/N=C/c2ccc(O)cc2O)cc1C(=O)N/N=C/c1ccc(O)cc1O`, the survival is reported as 80%.
With `O=C(NCc1cccs1)c1ccc(CSc2nc3ccncc3n2Cc2ccccc2)cc1` the survival was 110%.
`Cc1ccc(CNC(=O)Cn2c(=O)n(Cc3ccc(F)cc3)c(=O)c3sc4ccccc4c32)cc1` gave a survival of 92%.
`Fc1ccc(Nc2c(-c3ccccn3)nc3ccc(Cl)cn23)cc1` showed a survival of 65%.
For `CCCN(CCC)c1nc(-c2ccccc2F)nc2ccccc12`, the survival was 4% (active).
`CCOc1ccc(NC(=O)CSc2nc3ccsc3c(=O)n2CC)cc1` gave a survival of 89%.
For `O=C(CSc1c2c(nc3ccc(Cl)cc13)CCCC2)N1CCN(c2ccc(Cl)cc2)CC1`, the survival was 31% (active).
With `C=CCNC(=O)CSc1ccc(C)cc1` the survival was 82%.
Molecule `COc1cc2nc(C3CCC3)n(NC(=O)c3ccco3)c(=O)c2cc1OC` has a survival of 82%.
For `Cc1ccc(C)c(N2CCN(C(=O)c3ccc4c(=O)n(CCc5ccccc5)c(=O)[nH]c4c3)CC2)c1`, the survival was 55% (active).
With `CC1CCN(c2nc(-c3ccc(C(C)(C)C)cc3)nc3ccccc23)CC1` the survival was 6% (active).
Molecule `CCC1CN(C(=O)N2CCC(C(=O)NCc3cccc(C)c3)CC2)c2ccccc2O1` (stereo not given) has a survival of 77%.
`O=C(Nc1ccc(OC(F)(F)F)cc1)c1cc2c(=O)n3ccccc3nc2s1` was tested, and the survival was 87%.
Work on `COc1ccc2oc(=O)c(C(=O)NCCc3c(C)[nH]c4c(Cl)cccc34)cc2c1` yielded a survival of 62%.
Molecule `Cc1cc(C)c2nc(C)cc(Nc3cccc(C(=O)O)c3)c2c1` has a survival of 70%.
Work on `O=C(NCCC1=CCCCC1)c1ccc2c(c1)N(Cc1ccccc1)C(=O)c1ccccc1S2=O` (stereo not given) yielded a survival of 70%.
In the case of `Cc1cc(C)cc(NC(=O)CN2C(=O)c3ccccc3Sc3ccc(C(=O)N4CCOCC4)cc32)c1`, the survival is reported as 89%.
`Cc1cc(C)cc(NS(=O)(=O)c2ccc3[nH]cc(C(=O)N4CCCCC4)c(=O)c3c2)c1` showed a survival of 83%.
`COc1ccc(-c2csc(C)n2)cc1` gave a survival of 75%.
`COc1c(C)cccc1C(=O)Nc1ccc(-c2nc3ccccc3s2)c(Cl)c1` showed a survival of 68%.
Work on `Brc1cccc(-c2nnn3c2nc(NC2CCCCC2)c2ccccc23)c1` yielded a survival of 64%.
With `Cc1ccc(-n2ncc3c(N(CCO)Cc4ccccc4)ncnc32)cc1` the survival was 8% (active).
In the case of `Cc1cccc(N2CC(c3nc4ccccc4n3CCC3CCCCC3)CC2=O)c1` (stereo not given), the survival is reported as 31% (active).
`Cc1ccccc1Cn1c(=O)n(CCc2ccccc2)c(=O)c2ccccc21` gave a survival of 64%.
Molecule `COc1ccccc1CC(=O)Nc1cccc(C)n1` has a survival of 97%.
With `Cc1ccc(-n2nc(CO)c(C(=O)NCC(c3ccccc3)c3ccccc3)n2)cc1` the survival was 90%.
Molecule `COc1cccc(-c2noc(CCCC(=O)NCc3ccco3)n2)c1` has a survival of 109%.
With `COc1ccc(CNS(=O)(=O)c2ccc3c(c2)C(C)(C)C(=O)N3C)cc1OC` the survival was 76%.
For `O=C1OC(Nc2ccccn2)c2ccccc21` (stereo not given), the survival was 42%.
With `CCOc1ccc(-n2nc(CO)c(C(=O)NCc3cccnc3)n2)cc1` the survival was 44% (active).
Work on `O=C(CSc1nc2cc(C(=O)NC3CCCC3)ccc2c(=O)n1CC1CCCO1)c1ccc(F)cc1` (stereo not given) yielded a survival of 96%.
`COc1ccc(-c2noc(CC(=O)N(C)c3cccc(C)c3)n2)cc1` gave a survival of 68%.
For `COc1ccc(CCNc2nc(-c3ccccc3OC)cc(C(F)(F)F)n2)cc1OC`, the survival was -8% (active).
`O=C1CC(c2nc3ccccc3n2CCCCOc2ccccc2)CN1c1ccccc1Cl` (stereo not given) showed a survival of 58%.
Molecule `Cc1ccc(N2C(=O)c3n[nH]c(C)c3C2c2ccccc2Cl)cc1` (stereo not given) has a survival of 120%.
Work on `COc1ccc(C2=C(C)C(=NCCCN3CCN(c4cc(Cl)ccc4C)CC3)NS2(=O)=O)cc1` yielded a survival of 59%.
`COC(=O)c1ccc(NC(=O)CCS(=O)(=O)c2ccc(Br)s2)cc1` gave a survival of 60%.
In the case of `COc1ccc(-c2oc3ncn4nc(-c5ccccc5Br)nc4c3c2-c2ccc(OC)cc2)cc1`, the survival is reported as 77%.
In the case of `O=C(Nc1ccccc1)N1CCN(C(=O)c2nsc3ccccc23)CC1`, the survival is reported as 88%.
For `O=C(NC1CCN(C(=O)NC2CCCCC2)CC1)c1ccc(F)cc1`, the survival was 85%.
`O=C(NCc1ccccc1Cl)c1cnc2sc(N3CCCCC3)nn2c1=O` was tested, and the survival was 76%.
`COc1ccc(CNC(=O)Cc2ccc(NC(=O)N3CCSc4ncccc43)cc2)cc1` was tested, and the survival was 95%.
`Cc1cc(C)c(Cn2c(=O)n(-c3ccccc3Cl)c(=O)c3c(C)c(C(=O)N(C)C)sc32)c(C)c1` gave a survival of 86%.
For `Cc1c(-c2cccc(NC(=O)C(C)(C)C)c2)nc2ncccn12`, the survival was 79%.
`O=C1c2ccccc2-c2n[nH]c(=S)nc21` gave a survival of 64%.
In the case of `CCOC(=O)c1ccccc1NC(=O)Cn1ccn2nc(-c3ccc(OCC)cc3)cc2c1=O`, the survival is reported as 115%.
With `Cc1c(Cl)cccc1NC(=O)C(=O)NCCc1csc2nc(-c3ccccc3F)nn12` the survival was 6% (active).
For `O=C(CCCn1c(=O)c2cccn2c2ccccc21)NCc1ccccc1Br`, the survival was 43% (active).
With `COc1ccc(-c2nc(-c3ccccc3)c(-c3ccc(O)cc3)[nH]2)cc1` the survival was 1% (active).
For `CSc1ncc(C(=O)NCc2ccc(C)cc2)c(-c2ccccc2)n1`, the survival was 0% (active).
With `CCN(C(=O)Cc1ccccc1OC)c1nnc(-c2ccncc2)s1` the survival was 70%.
`Cc1cc(C)c(Cn2c(C(O)c3ccccc3)nc3ccccc32)c(C)c1` (stereo not given) was tested, and the survival was 31% (active).
For `CCc1cccc(NC(=O)C2CCCN2S(=O)(=O)c2ccc3nc(-c4ccccc4)[nH]c3c2)c1` (stereo not given), the survival was 35% (active).
Molecule `CCC(=O)C1=C(c2ccc(F)cc2)N(C(=O)CC)n2c(nnc2-c2ccc(OC)cc2)S1` has a survival of 66%.
Molecule `Cc1ccc(-c2cc(C(=O)Oc3ccccc3)c3cccc(C)c3n2)cc1` has a survival of 50%.
In the case of `CN(C)CCCNC(=O)C(=O)NCC(c1ccc2c(c1)OCO2)N1CCOCC1` (stereo not given), the survival is reported as 106%.
In the case of `NC(=O)CSc1nnc(COc2cccc3ccccc23)o1`, the survival is reported as 89%.
`CCCn1c2ccccc2c2cnn(CC(=O)NCc3ccccc3Cl)c(=O)c21` was tested, and the survival was 108%.
In the case of `COc1ccccc1N1CCN(CC(O)COc2cc(C)cc(C)c2)CC1` (stereo not given), the survival is reported as 71%.
Molecule `CN1C(=O)SC(N(CC(N)=O)c2ccccc2)C1=O` (stereo not given) has a survival of 61%.
Molecule `Cc1ccc(OCC(=O)NCC(=O)OCc2cc(=O)n3nc(C)sc3n2)cc1` has a survival of 90%.

From PubChem BioAssay AID463173 (ICCB-Longwood Screening Facility, Harvard Medical School, 2010)
